# In the library only some 19% were active in any assay of this set; here they are far more common.
# Lassa entry inh: qHTS for Inhibitors of binding or entry into cells for Lassa Virus | hit rate 1.2% among 300,000 | Lassa virus pseudotype entry inhibition, cell reporter | Potency, µM (series often up to 37.9 µM), for the others: at the top dose activity change, negative = inhibition, most hits filed as inhibitors | AID 540256, 2011; calls by dose curve; tested in HEK293 cells; further: potency means the concentration at half of the fitted maximal effect; on the % scale 0 is the no-effect control and ±100 the full control effect; nearly all actives have a fitted effect of over 50% in size
# Pf growth 48h: Primary qHTS for delayed death inhibitors of the malarial parasite plastid, 48 hour incubation | P. falciparum luciferase growth in erythrocytes, 48 h | Potency, µM (doses to about 28.7 µM), for inactives: top-dose activity change, negative = inhibition, most hits filed as inhibitors | hit rate 5.9% among 310,000; further: potency means the concentration at half of the fitted maximal effect; on the % scale 0 is the no-effect control and ±100 the full control effect
#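 Luciferase-expressing parasites in RBCs, 2% Hct / 0.1% parasitemia final; RPMI 1640 + 0.5% Albumax; 37 C, 5% CO2, one generation; luminescence read-out, lower signal = inhibition.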
# MARV entry inh: qHTS for inhibitors of binding or entry into cells for Marburg Virus. Marburg virus pseudotyped entry inhibition, cell reporter. Potency, µM (series often up to 37.8 µM), inactives show at the highest dose activity change, negative = inhibition, usual class: inhibitors. hit rate 1.8% among 300,000; calls by dose curve; tested in HEK293 cells; further: potency means the concentration at half of the fitted maximal effect; on the % scale 0 is the no-effect control and ±100 the full control effect
# Pf growth 96h: Primary qHTS for delayed death inhibitors of the malarial parasite plastid, 96 hour incubation; P. falciparum luciferase reporter growth, 96 h; Potency, µM (series often up to 28.7 µM), inactives show at the highest dose activity change, negative = inhibition, hits mostly inhibitors; hit rate 6.9% among 320,000; AID 504834, 2011; further: potency means the concentration at half of the fitted maximal effect; on the % scale 0 is the no-effect control and ±100 the full control effect
#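 96 h incubation, 37 C, 5% CO2, of luciferase-reporter P. falciparum-infected RBCs (2% hematocrit, 0.05% parasitemia final) with test compounds; endpoint luminescence.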
# Cycloheximide cs: Cycloheximide Counterscreen for Small Molecule Inhibitors of Shiga Toxin. max response, %. hit rate 12% among 300,000. cell reporter, cycloheximide protein synthesis inhibition counterscreen; in the data active means max response mostly above about 13%, no sharp cut-off; inactive means mostly below about 14%; further: read at 38.3 µM for the half of the compounds with a filed dose; 0% is about no effect
# Shiga toxin inh: A qHTS for Small Molecule Inhibitors of Shiga Toxin. Vero cells, Shiga toxin protein synthesis inhibition reporter. inhibition, % at 38.7 µM. hit rate 9.2% among 290,000. AID 2315, 2010; in the data active means inhibition mostly above about 28%, no sharp cut-off; inactive means mostly below about 43%; further: 0% is about no effect
# Numbers without * were called inactive; i = inactive; ? = inconclusive; nt = not tested or not shown; ! = not confirmed by another sample; [ ] = dose if it differs, or a comment. Unless noted, the call rests on the fitted dose curve; in most records, active means well fitted inhibition curve with a large enough effect; inconclusive means small, poorly fitted or top-dose-only effect, or another doubt; inactive means no such curve, though single readings can be large or run the other way.
SMILES,Lassa entry inh,Pf growth 48h,MARV entry inh,Pf growth 96h,Cycloheximide cs,Shiga toxin inh
C=CCn1c(SC(C)C(=O)Nc2ccc(Cl)cn2)nnc1C1CC1 (stereo not given),-6%,-23%,0%[46.1 µM],2%,nt,nt
COc1ccc2cc3cc(C(=O)NCCN4CCN(Cc5ccccc5)CC4)oc3nc2c1,?,?,9%,11%,-4,-10
CCn1ncc(Br)c1C(=O)Nc1ccc(C(C)C)cc1,-13%[46.1 µM],-8%[0.00184 µM],13µM*,?,64*,69*
FC(F)(F)c1ccccc1NC(=S)N/N=C1\CC2CC=CC12 (stereo not given),?,?,-30%[46.1 µM],?,23*,77*
Cc1cc(NC(=O)C2CC(=O)N(c3ccccc3C)C2)no1 (stereo not given),nt,16%,-6%[46.1 µM],12µM*,-3,-2
Cc1sc2nc(C(C)Nc3ccccc3N3CCOCC3)[nH]c(=O)c2c1C (stereo not given),4%,9.3µM*,-29%,6.6µM*,-4,18
Cc1cc2ncn(C3CC(=O)N(Cc4ccc(N5CCCC5=O)cc4)C3=O)c2cc1C (stereo not given),nt,19%,-2%,8.3µM*,-4,8
O=C(Nc1ccn(C2CC(OC(=O)c3ccccc3)C(CO)O2)c(=O)n1)c1ccccc1 (stereo not given),-12%,?,?,6%,-2,-4
CCc1ccc(-c2cc(C)no2)cc1S(=O)(=O)N1CCN(c2cccc(C)c2C)CC1,nt,5.2µM*,nt,12µM*,8,-6
C/C(=N\Nc1cccc2cccnc12)c1ccc[nH]1,?,421%,?,252%,40*,75*
COC(=O)CN1C(=O)N/C(=C/c2ccc(C)o2)C1=O,2%,-1%,29%[46.1 µM],10µM*,-2,4
O=C(O)c1ccc2c(c1)C(=O)N(Cc1ccc3c(c1)OCO3)C2=O,2%,nt,-2%,?,-3,-16
CC(C)(C)NC(=O)CSc1nnc(NC(=O)c2ccccc2Cl)s1,nt,18%,nt,-4%,12,30
COc1ccc(CC(=O)Nc2ccc(C#N)c(Cl)c2)cc1S(=O)(=O)N1CCOCC1,?,-13%,-10%,?,5,-11
Cc1cc2n(n1)SC(Nc1ccc(F)cc1)N2 (stereo not given),?,51%,?,33%,13*,41*
CCC(=O)Nc1cccc2cccnc12,-3%,7%,-3%,18%,5,27
CCc1ccc(NC(=O)CSc2nnnn2C)cc1,nt,141%,nt,15%,56*,78*
O=C(NCCSCc1ccco1)c1ccc(CN2CCOCC2)cc1,?,nt,27%,58%,9.4*,66
COC(=O)CN(C(=O)CSc1nnc(-c2cccc(OC)c2)o1)c1ccc(OC)cc1,-13%,0%,12%,18%,-1,14
COc1ccccc1CNC(=O)c1ccc(OC(C)C)cc1,-17%[46.1 µM],15%,-9%[46.1 µM],15%[5.75 µM],15*,56*
CCOc1ccc(CCNC(=O)CSc2cc(=O)n(C)c3cc(Cl)ccc23)cc1OCC,14%[46.1 µM],18%,?,?,-1,-1
CN(CCc1ccccn1)C(=S)NC(=O)c1ccco1,-2%,5%,23%,?,-3,-19
O=C(Nc1nnc(SCC(=O)N2CCCCC2)s1)c1ccccc1F,?,27%,?,4%,18,30
COc1ccc(OC)c(S(=O)(=O)NC(C)c2cnn(-c3ccccn3)c2C)c1 (stereo not given),4%,7%,13%,15µM*,-1,-25
N#CCCn1cc(/C=N/O)c(-c2ccccc2)n1,8%,nt,1%,-21%,8,-8
SMILES,Lassa entry inh,Pf growth 48h,MARV entry inh,Pf growth 96h,Cycloheximide cs,Shiga toxin inh
COc1ccc(S(=O)(=O)N2CCCC2CNC(=O)C(=O)NCc2ccccn2)cc1 (stereo not given),-3%,?,9%,-6%,nt,nt
Cc1cccc(NC(=O)C(=O)NNC(=O)c2ccc(C(C)(C)C)cc2)c1,-14%[46.1 µM],26%,16%[46.1 µM],?,8,-13
Cc1ccc(S(=O)(=O)CCC(=O)Nc2sccc2C(N)=O)cc1,-2%[46.1 µM],nt,8%[46.1 µM],nt,nt,nt
O=c1c2c([nH]c3ccccc13)CCCC2,0%,1.9µM*,-9%,1.9µM*,14,-3
COc1ccc(OCCNC(=S)Nc2cccc3ccccc23)cc1,-4%,?,-23%,?,0,-7
Cc1ccc(C)c(Cn2cnc3c(cnn3-c3ccc(F)cc3)c2=O)c1,?,nt,3%[46.1 µM],nt,nt,nt
Cc1ccc(/C=C/C(=O)Nc2cc(C)on2)cc1,?,?,?,?,58*,62*
Cc1cc[n+](-c2ccccc2)c2ccccc12,?,12µM*,?,1.7µM*,3,-10
COc1nc(Nc2ccc(OC)c(Cl)c2)nc(OC)n1,-8%,8.3µM*,0%,-16%,8,22
c1ccc(CCC2CCCCN2Cc2nc(C3CC3)no2)cc1 (stereo not given),nt,4%,nt,?,-1,4
COc1ccccc1C(=O)Nc1nnc(SCC(=O)NCC2CCCO2)s1 (stereo not given),nt,185%,nt,75%,40*,115*
O=C(NC1CCCC1)C(c1ccc(O)cc1)N(CC1CCCO1)C(=O)C1COc2ccccc2O1 (stereo not given),?,?,0%,15%,-5,10
O=C(NCC(c1cccs1)N1CCOCC1)c1cnc(Cl)c(Cl)c1 (stereo not given),-17%,nt,?,nt,nt,nt
COc1ccc(-c2nnc(SCC(=O)NC(C)C)n2CC2CCCO2)cc1OC (stereo not given),14%,10%,6%,3.3µM*,12,-9
COc1cccc(NC(=O)n2ncc3c(C)cccc32)c1,nt,nt,nt,145%,32*,54*
Cc1ccc(/C=N/Nc2ccc(C(=O)O)cc2)s1,1.1µM*,61%,?,333%,8,50
Cc1ccc(NC(=O)CCn2cnc3cc(C)c(C)cc32)cc1,-15%,?,-9%,?,0,-2
CC(NC(=S)Nc1ccc(F)cc1)c1ccccc1 (stereo not given),0%,125%,-1%,?,-1,-7
O=C(c1cc[n+]([O-])cc1)N1CCCC(N2CCN(c3cccc(C(F)(F)F)c3)CC2)C1 (stereo not given),1%,12µM*,-27%,?,13,3
CN1CCN(S(=O)(=O)c2ccc(N3CCN(C(=O)c4ccccc4)CC3)nc2)CC1,-10%[46.1 µM],-26%,2%[46.1 µM],?,11,0
CN1CCN(c2c(F)cc3c(=O)c(C(=O)O)cn4c3c2OCN4C)CC1,nt,-30%,nt,15µM*!,-3,-4
O=C(Cn1c(C(=O)N2CCN(C3CCCCC3)CC2)cc2sccc21)c1ccccc1,-28%,?,?,-11%,-2,-18
Brc1cccc(Cn2c(-c3cncs3)nc3ccccc32)c1,14%,10µM*,20%,8.3µM*,12,32*
COC(=O)c1ccc(COc2ccccc2/C=C(\C#N)C(=O)Nc2ccccc2C)cc1,?,29%,0%,11%,-2,29

# Screens (PubChem BioAssay)
